# According to PubChem BioAssay (NCI):
# This is part of a sample that, as a whole, favours compounds with a hit. Of some 79,000 tested, about 15% had one in any assay. The source made the active and inactive calls. Rule as the data show it: active = growth inhibition above about 70%; inactive = the rest.
# Key:
# [1] = NCI Yeast Anticancer Drug Screen. Data for the rad52 strain (AID 147);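 also: 0% = growth of vehicle-treated control cultures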; details: S. cerevisiae rad52 mutant growth inhibition, stronger effect = higher value
# Summary of the method: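 Inhibition of yeast growth, referenced to vehicle controls, was the measured output for a strain with defective DNA damage repair.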
# [2] = NCI Yeast Anticancer Drug Screen. Data for the wt1 strain (AID 149);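 also: 0% = growth of vehicle-treated wt1 cultures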; details: S. cerevisiae wt1 strain (SPY 50644) growth inhibition, stronger effect = higher value
# Summary of the method: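 wt1 strain grown with compound or vehicle; inhibition taken from the growth difference.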
# [3] = NCI Yeast Anticancer Drug Screen. Data for the rad50EPP+ strain (AID 151);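 also: 0% = growth of vehicle-treated control cultures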; details: S. cerevisiae rad50 mutant strain, stronger effect = higher value
# Summary of the method: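 Genetically defined yeast (rad50EPP+, DNA damage repair alteration) is grown with compound, and inhibition of growth is expressed relative to vehicle-treated controls.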
# [4] = NCI Yeast Anticancer Drug Screen. Data for the mgt1 strain (AID 153); details: S. cerevisiae mgt1 mutant growth inhibition, stronger effect = higher value
# Summary of the method: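 In the mgt1 strain, test compounds were added and growth inhibition was determined relative to vehicle-treated controls.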
# [5] = NCI Yeast Anticancer Drug Screen. Data for the rad50 strain (AID 155);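 also: 0% = growth of vehicle-only cultures of the same strain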; details: S. cerevisiae rad50 strain growth inhibition, stronger effect = higher value
# Summary of the method: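 DNA repair mutant yeast, compound exposure, growth read-out; inhibition is taken relative to vehicle.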
# [6] = NCI Yeast Anticancer Drug Screen. Data for the mec2-1 strain (AID 157); details: S. cerevisiae mec2-1 strain, stronger effect = higher value
# Summary of the method: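 Each compound was tested on mec2-1 yeast, a strain altered in DNA damage repair or cell cycle control. Growth inhibition is reported relative to vehicle.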
# [7] = NCI Yeast Anticancer Drug Screen. Data for the rad14 strain (AID 159);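 also: 0% = growth of vehicle-treated control cultures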; details: S. cerevisiae rad14 strain growth inhibition, stronger effect = higher value
# Summary of the method: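 DNA repair-defective yeast, compound-exposed; % growth inhibition derived by comparison with vehicle-treated controls.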
# [8] = NCI Yeast Anticancer Drug Screen. Data for the sgs1 mgt1 strain (AID 161);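 also: 0% = growth of cultures given vehicle only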; details: S. cerevisiae sgs1 mgt1 strain, stronger effect = higher value
# Summary of the method: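 Inhibition of yeast growth, normalised to vehicle-treated controls, is reported for a strain bearing genetic alterations in DNA damage repair.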
# [9] = NCI Yeast Anticancer Drug Screen. Data for the CLN2oe strain (AID 163);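 also: 0% = growth of vehicle-only control cultures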; details: S. cerevisiae CLN2oe strain, stronger effect = higher value
# Summary of the method: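 First, the altered yeast strain was treated with each compound; second, its growth was measured; finally, inhibition was derived by comparison with vehicle controls.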
# [10] = NCI Yeast Anticancer Drug Screen. Data for the cln2 rad14 strain (AID 165);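 also: 0% = growth equal to vehicle treated cultures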; details: S. cerevisiae cln2 rad14 strain, stronger effect = higher value
# Summary of the method: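 Test compounds were added to cln2 rad14 yeast cultures; inhibition of growth was then determined by comparison with vehicle treatment.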
# [11] = NCI Yeast Anticancer Drug Screen. Data for the bub3 strain (AID 167); details: S. cerevisiae bub3 mutant strain, stronger effect = higher value
# Summary of the method: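 In this screen, a yeast mutant lacking normal mitotic checkpoint function is challenged with compound. Relative growth versus vehicle gives the inhibition value.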
# [12] = NCI Yeast Anticancer Drug Screen. Data for the wt2 strain (AID 169);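 also: 0% = growth of vehicle-treated yeast cultures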; details: S. cerevisiae wt2 strain growth inhibition, stronger effect = higher value
# Summary of the method: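 The panel's yeast strains carry defined changes in DNA repair or cell cycle genes. Each strain is grown with compound, and growth loss is scored relative to vehicle.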
# [13] = NCI Yeast Anticancer Drug Screen. Data for the mlh1 strain (AID 171);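 also: 0% = growth of vehicle-treated control cultures of the same strain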; details: S. cerevisiae mlh1 strain growth inhibition, stronger effect = higher value
# Summary of the method: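 Inhibition values reflect reduced yeast growth in the presence of compound, referenced to vehicle controls, using a strain chosen for its alteration in DNA repair or cell cycle control.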
# [14] = NCI Yeast Anticancer Drug Screen. Data for the sgs1 strain (AID 173);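 also: 0% = growth of vehicle-only control cultures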; details: S. cerevisiae sgs1 mutant, stronger effect = higher value
# Summary of the method: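 Vehicle-treated cultures served as reference for growth inhibition of a yeast strain altered in DNA damage repair or cell cycle control after compound exposure.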
# [15] = NCI Yeast Anticancer Drug Screen. Data for the mlh1 rad18 strain (AID 175); details: S. cerevisiae mlh1 rad18 strain growth inhibition, stronger effect = higher value
# Summary of the method: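 Inhibition values reflect reduced growth of mutant yeast versus vehicle-treated controls following compound exposure; the mutations affect DNA damage repair.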
# [16] = NCI Yeast Anticancer Drug Screen. Data for the rad18 strain (AID 177); details: S. cerevisiae rad18 mutant growth inhibition, stronger effect = higher value
# Summary of the method: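 Steps: expose repair-mutant yeast to compound; measure growth; express as inhibition relative to vehicle control.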
# [17] = at 5.0 µM (retest, dose inferred, filed as 0.5)
# [18] = at 50.0 µM (retest, dose inferred, filed as 5.0)
compound,measurement,setting,value
NCCNCCNc1ccc(NCCNCCN)c2c1C(=O)c1c(O)ccc(O)c1C2=O,growth inhibition,[1]; at 1.2 µM,34% (inactive)
same,growth inhibition,[1]; at 3.7 µM,48% (inactive)
same,growth inhibition,[1]; at 11.0 µM,91% (active)
same,growth inhibition,[1]; at 33.0 µM,93% (active)
same,growth inhibition,[1]; at 100.0 µM,85% (active)
same,growth inhibition,[2]; at 1.2 µM,-49% (inactive)
same,growth inhibition,[2]; at 3.7 µM,-2% (inactive)
same,growth inhibition,[2]; at 11.0 µM,-4% (inactive)
same,growth inhibition,[2]; at 33.0 µM,0% (inactive)
same,growth inhibition,[2]; at 100.0 µM,12% (inactive)
same,growth inhibition,[3]; at 1.2 µM,9% (inactive)
same,growth inhibition,[3]; at 3.7 µM,36% (inactive)
same,growth inhibition,[3]; at 11.0 µM,69% (inactive)
same,growth inhibition,[3]; at 33.0 µM,84% (active)
same,growth inhibition,[3]; at 100.0 µM,69% (inactive)
same,growth inhibition,[4]; at 1.2 µM,-2% (inactive)
same,growth inhibition,[4]; at 3.7 µM,0% (inactive)
same,growth inhibition,[4]; at 11.0 µM,1% (inactive)
same,growth inhibition,[4]; at 33.0 µM,7% (inactive)
same,growth inhibition,[4]; at 100.0 µM,19% (inactive)
same,growth inhibition,[5]; at 1.2 µM,17% (inactive)
same,growth inhibition,[5]; at 3.7 µM,49% (inactive)
same,growth inhibition,[5]; [17],20% (inactive)
same,growth inhibition,[5]; at 11.0 µM,82% (active)
same,growth inhibition,[5]; at 33.0 µM,88% (active)
same,growth inhibition,[5]; [18],66% (inactive)
same,growth inhibition,[5]; at 50.0 µM,87.7% (active)
same,growth inhibition,[5]; at 100.0 µM,84% (active)
same,growth inhibition,[6]; at 1.2 µM,27% (inactive)
same,growth inhibition,[6]; at 3.7 µM,1% (inactive)
same,growth inhibition,[6]; [17],0% (inactive)
same,growth inhibition,[6]; at 11.0 µM,-7% (inactive)
same,growth inhibition,[6]; at 33.0 µM,11% (inactive)
same,growth inhibition,[6]; [18],45% (inactive)
same,growth inhibition,[6]; at 50.0 µM,0.2% (inactive)
same,growth inhibition,[6]; at 100.0 µM,31% (inactive)
same,growth inhibition,[7]; at 1.2 µM,-4% (inactive)
same,growth inhibition,[7]; at 3.7 µM,-2% (inactive)
same,growth inhibition,[7]; at 11.0 µM,0% (inactive)
same,growth inhibition,[7]; at 33.0 µM,5% (inactive)
same,growth inhibition,[7]; at 100.0 µM,15% (inactive)
same,growth inhibition,[8]; [17],-6% (inactive)
same,growth inhibition,[8]; [18],8% (inactive)
same,growth inhibition,[8]; at 50.0 µM,15.1% (inactive)
same,growth inhibition,[9]; at 1.2 µM,-10% (inactive)
same,growth inhibition,[9]; at 3.7 µM,-7% (inactive)
same,growth inhibition,[9]; at 11.0 µM,-10% (inactive)
same,growth inhibition,[9]; at 33.0 µM,-9% (inactive)
same,growth inhibition,[9]; at 100.0 µM,40% (inactive)
same,growth inhibition,[10]; [17],32% (inactive)
same,growth inhibition,[10]; [18],34% (inactive)
same,growth inhibition,[10]; at 50.0 µM,7% (inactive)
same,growth inhibition,[11]; at 1.2 µM,-4% (inactive)
same,growth inhibition,[11]; at 3.7 µM,-11% (inactive)
same,growth inhibition,[11]; [17],20% (inactive)
same,growth inhibition,[11]; at 11.0 µM,-10% (inactive)
same,growth inhibition,[11]; at 33.0 µM,-8% (inactive)
same,growth inhibition,[11]; [18],-1% (inactive)
same,growth inhibition,[11]; at 50.0 µM,-1.95% (inactive)
same,growth inhibition,[11]; at 100.0 µM,20% (inactive)
same,growth inhibition,[12]; at 1.2 µM,-3% (inactive)
same,growth inhibition,[12]; at 3.7 µM,-3% (inactive)
same,growth inhibition,[12]; at 11.0 µM,-3% (inactive)
same,growth inhibition,[12]; at 33.0 µM,14% (inactive)
same,growth inhibition,[12]; at 100.0 µM,53% (inactive)
same,growth inhibition,[13]; at 1.2 µM,0% (inactive)
same,growth inhibition,[13]; at 3.7 µM,-2% (inactive)
same,growth inhibition,[13]; at 11.0 µM,-1% (inactive)
same,growth inhibition,[13]; at 33.0 µM,-1% (inactive)
same,growth inhibition,[13]; at 100.0 µM,16% (inactive)
same,growth inhibition,[14]; at 1.2 µM,1% (inactive)
same,growth inhibition,[14]; at 3.7 µM,4% (inactive)
same,growth inhibition,[14]; at 11.0 µM,2% (inactive)
same,growth inhibition,[14]; at 33.0 µM,13% (inactive)
same,growth inhibition,[14]; at 100.0 µM,25% (inactive)
same,growth inhibition,[15]; [17],11% (inactive)
same,growth inhibition,[15]; [18],0% (inactive)
same,growth inhibition,[15]; at 50.0 µM,16.5% (inactive)
same,growth inhibition,[16]; at 1.2 µM,4% (inactive)
same,growth inhibition,[16]; at 3.7 µM,2% (inactive)
same,growth inhibition,[16]; at 11.0 µM,9% (inactive)
same,growth inhibition,[16]; at 33.0 µM,22% (inactive)
same,growth inhibition,[16]; at 100.0 µM,48% (inactive)
